Assay results taken from PubChem BioAssay (NCATS).
Results filed as inconclusive are left out. Active and inactive are the calls of the source. The call rests on the fitted dose curve; in most records, active means well fitted inhibition curve with a large enough effect; inconclusive means small, poorly fitted or top-dose-only effect; inactive means flat fitted curve, though single readings scatter.

Columns and labels:
Test in all cases: qHTS profiling for inhibitors of Plasmodium falciparum proliferation (AID 504749); further: nearly all actives have a fitted effect of over 60% in size
Conditions in all cases: P. falciparum in erythrocytes, SYBR Green DNA, 72 h; series mostly up to 28.7 µM
ATS189 = test system: ATS189
Outline: (§1)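 Readout was DNA-dye fluorescence from lysed cultures, ex 485/em 535 nm. Parasitized red cells had grown 72 h with compound; data scaled between 0.29 uM artemisinin and DMSO wells and corrected using vehicle-only plates.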

ATS95 = test system: ATS95
Outline: as §1

C2A = test system: C2A
Outline: as §1

CP185 = test system: CP185
Outline: as §1

CP191 = test system: CP191
Outline: as §1

CP192 = test system: CP192
Outline: as §1

CP194 = test system: CP194
Outline: as §1

CP201 = test system: CP201
Outline: as §1

CP203 = test system: CP203
Outline: as §1

CP211 = test system: CP211
Outline: as §1

CP215 = test system: CP215
Outline: as §1

CP217 = test system: CP217
Outline: as §1

CP237 = test system: CP237
Outline: as §1

CP238 = test system: CP238
Outline: as §1

CP247 = test system: CP247
Outline: as §1

CP250 = test system: CP250
Outline: as §1

CP252 = test system: CP252
Outline: as §1

CP256 = test system: CP256
Outline: as §1

CP260 = test system: CP260
Outline: as §1

CP262 = test system: CP262
Outline: as §1

Measured: Potency

CC(=O)OCC(CCn1cnc2cnc(N)nc21)COC(C)=O
inactive: ATS189 | ATS95 | C2A | CP185 | CP191 | CP192 | CP194 | CP201 | CP203 | CP211 | CP215 | CP217 | CP237 | CP238 | CP247 | CP250 | CP252 | CP256 | CP260 | CP262

CN1CCC(=C2c3ccccc3C=Cc3ccccc32)CC1
inactive: ATS189 | ATS95 | C2A | CP185 | CP191 | CP192 | CP194 | CP201 | CP203 | CP211 | CP215 | CP217 | CP237 | CP238 | CP247 | CP250 | CP252 | CP256 | CP260 | CP262

O=C1N(c2ccccc2)c2ccccc2C1(Cc1ccncc1)Cc1ccncc1
inactive: ATS189 | ATS95 | C2A | CP185 | CP191 | CP192 | CP194 | CP201 | CP203 | CP211 | CP215 | CP217 | CP238 | CP247 | CP250 | CP252 | CP256 | CP260 | CP262

C[C@](N)(Cc1ccc(O)c(O)c1)C(=O)O
inactive: ATS189 | ATS95 | C2A | CP185 | CP191 | CP192 | CP194 | CP201 | CP203 | CP211 | CP215 | CP217 | CP237 | CP238 | CP247 | CP250 | CP252 | CP256 | CP260 | CP262

CN1C(C(=O)Nc2ccccn2)=C(O)c2ccccc2S1(=O)=O
inactive: ATS189 | ATS95 | C2A | CP185 | CP191 | CP192 | CP194 | CP201 | CP203 | CP211 | CP215 | CP217 | CP237 | CP238 | CP247 | CP250 | CP252 | CP256 | CP260 | CP262

CC[N+](CC)(CC)CCOc1cccc(OCC[N+](CC)(CC)CC)c1OCC[N+](CC)(CC)CC
inactive: ATS189 | ATS95 | C2A | CP185 | CP191 | CP192 | CP194 | CP201 | CP203 | CP211 | CP215 | CP217 | CP237 | CP238 | CP247 | CP250 | CP252 | CP256 | CP260 | CP262

CC(C)NCC(O)c1ccc(O)c(O)c1 (stereo not drawn)
inactive: ATS189 | ATS95 | C2A | CP185 | CP191 | CP192 | CP194 | CP201 | CP203 | CP211 | CP215 | CP217 | CP237 | CP238 | CP247 | CP250 | CP252 | CP256 | CP260 | CP262

CS(=O)(=O)CCNCc1ccc(-c2ccc3ncnc(Nc4ccc(OCc5cccc(F)c5)c(Cl)c4)c3c2)o1
inactive: ATS189 | ATS95 | C2A | CP185 | CP191 | CP192 | CP194 | CP201 | CP203 | CP211 | CP215 | CP217 | CP237 | CP238 | CP247 | CP250 | CP252 | CP256 | CP260 | CP262

COc1ccccc1N1CCN(CC(O)COc2cccc3ccccc23)CC1 (stereo not drawn)
inactive: ATS189 | ATS95 | C2A | CP185 | CP191 | CP192 | CP194 | CP201 | CP203 | CP211 | CP215 | CP217 | CP237 | CP238 | CP247 | CP250 | CP252 | CP256 | CP260 | CP262

CC(C)(Oc1ccc(C2CC2(Cl)Cl)cc1)C(=O)O (stereo not drawn)
inactive: ATS189 | ATS95 | C2A | CP185 | CP191 | CP192 | CP194 | CP201 | CP203 | CP211 | CP215 | CP217 | CP237 | CP238 | CP247 | CP250 | CP252 | CP256 | CP260

NCCS(=O)(=O)O
inactive: ATS189 | ATS95 | C2A | CP185 | CP191 | CP192 | CP194 | CP201 | CP203 | CP211 | CP215 | CP217 | CP237 | CP238 | CP247 | CP250 | CP252 | CP256 | CP260 | CP262

CN(C)c1nc(N(C)C)nc(N(C)C)n1
inactive: ATS189 | ATS95 | C2A | CP185 | CP191 | CP192 | CP194 | CP201 | CP203 | CP211 | CP215 | CP217 | CP237 | CP238 | CP247 | CP250 | CP252 | CP256 | CP260 | CP262

Cc1cnc(C(=O)NCCc2ccc(S(=O)(=O)NC(=O)NC3CCCCC3)cc2)cn1
inactive: ATS189 | ATS95 | C2A | CP185 | CP191 | CP192 | CP194 | CP201 | CP203 | CP211 | CP215 | CP217 | CP237 | CP238 | CP247 | CP250 | CP252 | CP256 | CP260 | CP262

Cc1cn([C@H]2C=C[C@@H](CO)O2)c(=O)[nH]c1=O
inactive: ATS189 | ATS95 | C2A | CP185 | CP191 | CP192 | CP194 | CP201 | CP203 | CP211 | CP215 | CP217 | CP237 | CP238 | CP247 | CP250 | CP252 | CP256 | CP260 | CP262

O=c1c(-c2ccc(O)cc2)coc2cc(O)cc(O)c12
inactive: ATS189 | ATS95 | C2A | CP185 | CP191 | CP192 | CP194 | CP201 | CP203 | CP211 | CP215 | CP217 | CP237 | CP238 | CP247 | CP250 | CP252 | CP256 | CP260 | CP262

Cn1c(=O)c2c(ncn2C)n(C)c1=O
inactive: ATS189 | ATS95 | C2A | CP185 | CP191 | CP192 | CP194 | CP201 | CP203 | CP211 | CP215 | CP217 | CP237 | CP238 | CP247 | CP250 | CP252 | CP256 | CP260 | CP262

NC(=O)OCC(COC(N)=O)c1ccccc1
inactive: ATS189 | ATS95 | C2A | CP185 | CP191 | CP192 | CP194 | CP201 | CP203 | CP211 | CP215 | CP217 | CP237 | CP238 | CP247 | CP250 | CP252 | CP256 | CP260 | CP262

Cc1cc(C(C)(C)C)c(O)c(C)c1CC1=NCCN1
inactive: ATS189 | ATS95 | C2A | CP185 | CP191 | CP192 | CP194 | CP201 | CP203 | CP211 | CP215 | CP217 | CP237 | CP238 | CP247 | CP250 | CP252 | CP256 | CP260 | CP262

CCOC(=O)C(C)(C)Oc1ccc(Cl)cc1
inactive: ATS189 | ATS95 | C2A | CP185 | CP191 | CP192 | CP194 | CP201 | CP203 | CP211 | CP215 | CP217 | CP237 | CP238 | CP247 | CP250 | CP252 | CP256 | CP260 | CP262

N[C@@H](Cc1c[nH]c2ccc(O)cc12)C(=O)O
inactive: ATS189 | ATS95 | C2A | CP185 | CP191 | CP192 | CP194 | CP201 | CP203 | CP211 | CP215 | CP217 | CP237 | CP238 | CP247 | CP250 | CP252 | CP256 | CP260 | CP262

NS(=O)(=O)c1cc2c(cc1Cl)NCNS2(=O)=O
inactive: ATS189 | ATS95 | C2A | CP185 | CP191 | CP192 | CP194 | CP201 | CP203 | CP211 | CP215 | CP217 | CP237 | CP238 | CP247 | CP250 | CP252 | CP256 | CP260 | CP262

CN1CCN2c3ccccc3Cc3ccccc3C2C1 (stereo not drawn)
inactive: ATS189 | ATS95 | C2A | CP185 | CP191 | CP192 | CP194 | CP201 | CP203 | CP211 | CP215 | CP217 | CP237 | CP238 | CP247 | CP250 | CP252 | CP256 | CP260 | CP262

Cc1cn([C@H]2C[C@H](N=[N+]=[N-])[C@@H](CO)O2)c(=O)[nH]c1=O
inactive: ATS189 | ATS95 | C2A | CP185 | CP191 | CP192 | CP194 | CP201 | CP203 | CP211 | CP215 | CP217 | CP237 | CP238 | CP247 | CP250 | CP252 | CP256 | CP260 | CP262

NCCCCCC(=O)O
inactive: ATS189 | ATS95 | C2A | CP185 | CP191 | CP192 | CP194 | CP201 | CP203 | CP211 | CP215 | CP217 | CP237 | CP238 | CP247 | CP250 | CP252 | CP256 | CP260 | CP262

CCOC(=O)c1ncn2c1CN(C)C(=O)c1cc(F)ccc1-2
inactive: ATS189 | ATS95 | C2A | CP185 | CP191 | CP192 | CP194 | CP201 | CP203 | CP211 | CP215 | CP217 | CP237 | CP238 | CP247 | CP250 | CP252 | CP256 | CP260 | CP262

COc1nc(C)nc(Cl)c1NC1=NCCN1
inactive: ATS189 | ATS95 | C2A | CP185 | CP191 | CP192 | CP194 | CP201 | CP203 | CP211 | CP215 | CP217 | CP237 | CP238 | CP247 | CP250 | CP252 | CP256 | CP260 | CP262
